Measured values: PubChem BioAssay (NCATS)
Records with an inconclusive call do not appear. The source made the active and inactive calls. Calls follow the shape of the dose curve; as a rule, active = well fitted curve in the direction sought with a large enough effect; inconclusive = small, poorly fitted or top-dose-only effect, or another doubt; inactive = no such curve, though single readings can be large; an effect the other way counts as inactive or inconclusive.

Experiments:
[1] = tested on: Zika virus NS2B-NS3 protease (linked construct); test: Primary screen NINDS Rhodamine qHTS for Zika virus inhibitors (AID 1347160); also: % is scaled to controls: 0 for no effect and ±100 for the full control effect; nearly all actives have a fitted effect of over 55% in size
How it was run: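 Each compound, titrated, sat 15 min with 25 nM linked protease before 1.5 microM Rhodamine110 substrate went in. Fluorescence gain over the next 15 min, in pH 8.0 Tris with Tween 20, gave Hill-fitted curves.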

[2] = target: Calcium and integrin-binding protein 1 (Homo sapiens) (UniProt Q99828); test: Primary qHTS for Identification of Calcium Integrin Binding Protein 1 (CIB1) Competitor (AID 1508620);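 also: GST tagged CIB1 binding a fluorescein labelled alphaIIb integrin peptide tracer; top concentration of the series differs between compounds; % is scaled to controls: 0 for no effect and ±100 for the full control effect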
Calcium and integrin-binding protein 1 (Homo sapiens), sequence (Q99828 whole entry, looked up): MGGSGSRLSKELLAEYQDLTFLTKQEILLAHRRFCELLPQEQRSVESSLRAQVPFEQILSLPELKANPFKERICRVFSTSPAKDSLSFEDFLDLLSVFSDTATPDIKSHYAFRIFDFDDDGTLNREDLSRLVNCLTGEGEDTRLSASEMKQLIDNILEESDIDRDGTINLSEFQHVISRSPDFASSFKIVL
How it was run: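 Fluorescence polarization competition: CIB1-GST (1 uM final) preincubated with compound 15 min at room temperature, then FITC-labeled alphaIIb peptide (100 nM final) added for another 15 min. Polarization read at Ex 480/Em 540.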

[3] = target: Luciferin 4-monooxygenase (Photinus pyralis) (UniProt P08659); test: Primary firefly luciferase (FLuc) qHTS assay for identification of artifact compounds. (AID 1845220); settings: outcome: dose series up to 54.1 µM unless noted; also: nearly all actives have a fitted effect of over 60% in size
How it was run: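 Reaction readout was CCD-imaged luminescence, taken 5 min after adding 10 nM purified firefly enzyme to compound-treated wells holding 10 uM luciferin and ATP in pH 7.6 buffer.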

[4] = Primary fluorescence-based thiol-reactive (MSTI) qHTS assay for identification of artifact compounds. (AID 1845221);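 also: thiol-reactive compounds lower the probe fluorescence signal; nearly all actives have a fitted effect of over 65% in size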
How it was run: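 Thiol-reactive compounds detected by quenching of 4 uM MSTI fluorescence (525/598 nm) after 1 h room-temperature dark incubation in PBS pH 7.4, 2% DMSO. qHTS titration; percent inhibition Hill-fitted against Acetyl-MSTI/MSTI controls.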

[5] = tested on: Nanoluciferase (engineered Oplophorus gracilirostris luciferase); test: Primary Nanoluciferase (NLuc) qHTS assay for identification of artifact compounds. (AID 1845222);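 also: NLuc secreted into diluted conditioned medium of S16 cells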
How it was run: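 Concentration-response data were obtained by luminescence after 5 min with Nano-Glo substrate at 1:100. The enzyme was diluted S16 NLuc-expressing cell medium, preincubated with compound for 15 min at RT. Curves were fitted with a 4-parameter Hill model.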

HaCat = test: Cytotoxic Profiling of Annotated Libraries Using Quantitative High-Throughput Screening (AID 1296008); settings: Five cell lines viability, CellTiter-Glo ATP luminescence, 48-72 h; max response: stronger effect = lower value; also: nearly all actives have a fitted effect of over 60% in size; also: potency is read from the fitted curve at half-maximal effect
How it was run: (§1)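 Compounds were pin-transferred onto cells and incubated 48 or 72 hr at 37 degree Celsius, 95% humidity. CellTiter-Glo was added, plates sat 10 min at room temperature, then ATP-coupled luminescence was imaged as the viability read-out.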

CASKI = test: Primary qHTS to identify gynecologic anti-cancer compounds using libraries of approved drugs and bioactive compounds (AID 1345084); settings: Gynecologic cancer cell panel viability, ATPlite luminescence, 48 h; series mostly up to 57.5 µM; also: nearly all actives have a fitted effect of over 55% in size; also: potency is read from the fitted curve at half-maximal effect; as to activity change, negative = cytotoxicity: % is scaled to controls: 0 for no effect and ±100 for the full control effect
How it was run: (§2)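 Five-point cytotoxicity, 48 h drug exposure at 37 C, 5% CO2, on cells seeded 16 h beforehand. ATP content read by ATPlite luminescence.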

OV90 = test: as above; settings: Gynecologic cancer cell panel viability, ATPlite luminescence, 48 h; series mostly up to 57.5 µM
How it was run: as §2

Tov112D = test: as above; settings: Gynecologic cancer cell panel viability, ATPlite luminescence, 48 h; series mostly up to 57.5 µM
How it was run: as §2

[6] = target: Glutathione peroxidase 1 (Homo sapiens) (UniProt P07203); test: Primary qHTS Assay for Inhibitors of Recombinant Selenoprotein Glutathione Peroxidase 1 (GPX1) (AID 1845191); also: nearly all actives have a fitted effect of over 65% in size
Glutathione peroxidase 1 (Homo sapiens), sequence (P07203 whole entry, looked up): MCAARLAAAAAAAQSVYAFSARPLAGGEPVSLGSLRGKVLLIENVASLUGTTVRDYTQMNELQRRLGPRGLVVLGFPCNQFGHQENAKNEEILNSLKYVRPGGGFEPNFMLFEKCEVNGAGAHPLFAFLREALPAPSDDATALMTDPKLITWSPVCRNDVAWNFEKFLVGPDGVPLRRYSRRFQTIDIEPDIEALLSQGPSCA
How it was run: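 GPX1 10 nM, GR 100 nM, GSH 1 mM, NADPH 0.5 mM, CHP 0.5 mM (final). 30-min cpd preincubation, RT. Ex340/Em450 read t=0, t=15 min.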

[7] = target: Phospholipid hydroperoxide glutathione peroxidase GPX4 (Homo sapiens) (UniProt P36969); test: Primary qHTS Assay for Inhibitors of Recombinant Selenoprotein Glutathione Peroxidase 4 (GPX4) (AID 1845192); also: nearly all actives have a fitted effect of over 65% in size
Phospholipid hydroperoxide glutathione peroxidase GPX4 (Homo sapiens), sequence (P36969 whole entry, looked up): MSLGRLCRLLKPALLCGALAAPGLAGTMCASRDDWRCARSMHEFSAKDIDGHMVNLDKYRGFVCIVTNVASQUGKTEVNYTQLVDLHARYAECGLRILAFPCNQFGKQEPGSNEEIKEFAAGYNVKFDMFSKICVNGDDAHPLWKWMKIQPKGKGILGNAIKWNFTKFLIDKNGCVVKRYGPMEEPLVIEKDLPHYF
How it was run: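 qHTS, GR-coupled: GPX4 200 nM + cpd 30 min RT → GSH 1 mM, NADPH 0.5 mM, GR 100 nM → CHP 0.5 mM start; fluor 340/450 at t0 and t15 min; no-enzyme wells as control.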

[8] = Primary redox qHTS assay for identification of artifact compounds. (AID 1845223);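 also: 0% = DMSO and 100% = reference compound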
How it was run: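 Redox-cycling detection via DTT (250 uM final) oxidation coupled to Amplex Red (25 uM)/HRP (250 mU/mL) in HBSS. 15 min preincubation plus 30 min after DTT, room temperature. Ex/Em 525/598 nm; 4-parameter Hill fit against DMSO and 10 uM DA3003.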

CAOV3 = test: Primary qHTS to identify gynecologic anti-cancer compounds using libraries of approved drugs and bioactive compounds (AID 1345084); settings: Gynecologic cancer cell panel viability, ATPlite luminescence, 48 h; series mostly up to 57.5 µM; also: nearly all actives have a fitted effect of over 55% in size; also: potency is read from the fitted curve at half-maximal effect; as to activity change, negative = cytotoxicity: % is scaled to controls: 0 for no effect and ±100 for the full control effect
How it was run: as §2

Es-2 = test: as above; settings: Gynecologic cancer cell panel viability, ATPlite luminescence, 48 h; series mostly up to 57.5 µM
How it was run: as §2

Hek293T = test: as above; settings: Gynecologic cancer cell panel viability, ATPlite luminescence, 48 h, control line for the selectivity index; series mostly up to 57.5 µM
How it was run: as §2

JEG-3 = test: as above; settings: Gynecologic cancer cell panel viability, ATPlite luminescence, 48 h; series mostly up to 57.5 µM
How it was run: as §2

PA-1 = test: as above; settings: Gynecologic cancer cell panel viability, ATPlite luminescence, 48 h; series mostly up to 57.5 µM
How it was run: as §2

Tov-21-G = test: as above; settings: Gynecologic cancer cell panel viability, ATPlite luminescence, 48 h; series mostly up to 57.5 µM
How it was run: as §2

NIH3T3 = test: Cytotoxic Profiling of Annotated Libraries Using Quantitative High-Throughput Screening (AID 1296008); settings: Five cell lines viability, CellTiter-Glo ATP luminescence, 48-72 h; max response: stronger effect = lower value; also: nearly all actives have a fitted effect of over 60% in size; also: potency is read from the fitted curve at half-maximal effect
How it was run: as §1

C33A = test: Primary qHTS to identify gynecologic anti-cancer compounds using libraries of approved drugs and bioactive compounds (AID 1345084); settings: Gynecologic cancer cell panel viability, ATPlite luminescence, 48 h; series mostly up to 57.5 µM; also: nearly all actives have a fitted effect of over 55% in size; also: potency is read from the fitted curve at half-maximal effect; as to activity change, negative = cytotoxicity: % is scaled to controls: 0 for no effect and ±100 for the full control effect
How it was run: as §2

C/C=C(\C)C(O)C(C)/C=C(C)/C=C/C/C(C)=C/Cc1nc(OC)c(OC)c(O[C@@H]2O[C@@H](C)[C@H](O)[C@@H](O)[C@H]2O)c1C (stereo partly specified)
active: Potency (CASKI) 3.98 µM
inactive: Potency [1] | Potency [2] | outcome [3] | Potency [4] | Potency [5] | outcome (HaCat) | Potency (OV90) | Potency (Tov112D)

CN1CN(c2ccccc2)C2(CCN(CCCC(=O)c3ccc(F)cc3)CC2)C1=O
inactive: Potency [1] | Potency [2] | Potency [6] | Potency [7] | outcome [3] | Potency [4] | Potency [5] | Potency [8] | max response (HaCat) 2.53% | Potency (CAOV3) | Potency (CASKI) | Potency (Es-2) | Potency (Hek293T) | Potency (JEG-3) | Potency (PA-1) | Potency (Tov-21-G) | Potency (Tov112D)

C[C@@H]1O[C@@H](O[C@H]2CC[C@@]3(C)C(CC[C@@H]4C3CC[C@]3(C)[C@@H](C5=CC(=O)OC5)CC[C@]43O)C2)[C@H](O[C@@H]2O[C@H](CO)[C@@H](O)[C@H](O)[C@H]2O)[C@H](O)[C@H]1O (stereo partly specified)
active: Potency (HaCat) 2.17 µM | Potency (C33A) 562 nM | Potency (CAOV3) 1 µM | Potency (Es-2) 0.891 µM | Potency (Hek293T) 0.891 µM | Potency (JEG-3) 2.82 µM | Potency (PA-1) 1 µM | Potency (Tov-21-G) 0.708 µM | Potency (Tov112D) 0.224 µM
inactive: Potency [1] | Potency [2] | Potency [6] | outcome [3] | Potency [4] | Potency [5] | max response (NIH3T3) -13.4%

COc1cccc(NCC(F)Cn2c3ccc(Br)cc3c3cc(Br)ccc32)c1 (stereo unspecified)
inactive: Potency [1] | Potency [2] | Potency [6] | Potency [7] | outcome [3] | Potency [4] | Potency [5] | Potency [8] | Potency (OV90)
active: Potency (HaCat) 8.2 µM | Potency (NIH3T3) 20.6 µM | Potency (CASKI) 7.94 µM | Potency (PA-1) 20 µM | Potency (Tov112D) 10 µM

CC1=CC2/C=C(\C)CCC(O)C(O)/C=C/C(=O)C23C(=O)NC(CC(C)C)C3C1C (stereo unspecified)
inactive: Potency [1] | Potency [2] | Potency [6] | Potency [7] | outcome [3] | Potency [4] | Potency [5] | Potency [8] | Potency (Tov-21-G)
active: Potency (NIH3T3) 7.96 µM | Potency (Es-2) 10 µM | Potency (Hek293T) 7.94 µM | Potency (PA-1) 12.6 µM | Potency (Tov112D) 10 µM

Cc1cccc(NC(=O)c2ccc(C(F)(F)F)cc2C(=O)O)n1
inactive: Potency [1] | Potency [2] | Potency [6] | Potency [7] | outcome [3] | Potency [4] | Potency [5] | Potency [8] | outcome (HaCat) | Potency (CASKI) | Potency (OV90)

CC(=O)OC[C@]12C[C@H](OC(C)=O)C(C)=C[C@H]1O[C@@H]1[C@H](O)[C@@H](O)[C@@]2(C)[C@]12CO2
inactive: Potency [1] | Potency [6] | outcome [3] | Potency [4] | Potency [5] | Potency [8]
active: Potency (HaCat) 1.28 µM | Potency (NIH3T3) 1.01 µM | Potency (CAOV3) 1 µM | Potency (CASKI) 1.41 µM | Potency (Es-2) 1.26 µM | Potency (Hek293T) 0.398 µM | Potency (JEG-3) 5.62 µM | Potency (OV90) 3.16 µM | Potency (Tov112D) 2.24 µM

CC[C@H]1/C=C\C=C/C[C@@H](C)[C@H](O)[C@@](C)(O)C(=O)[C@@H](C)[C@H](O)[C@@H](C)C(=O)[C@@H](C)[C@H](O)[C@@H](C)/C=C\C(=O)O[C@@H]2[C@H](C)[C@H](CC1)O[C@]1(CC[C@H](C)[C@H](C[C@@H](C)O)O1)[C@H]2C
inactive: Potency [1] | Potency [2] | Potency [6] | Potency [7] | outcome [3] | Potency [4] | Potency [5] | Potency [8] | Potency (CASKI) | Potency (OV90) | Potency (PA-1) | Potency (Tov-21-G)

CC(C)C(=O)O[C@H]1[C@@H]2[C@H](C)C(=O)O[C@@H]2C[C@@H](C)[C@@H]2C=CC(=O)[C@]21C
inactive: Potency [1] | Potency [2] | Potency [6] | Potency [7] | outcome [3] | Potency [4] | Potency [5] | Potency [8] | Potency (CAOV3)
active: Potency (Hek293T) 7.94 µM | Potency (JEG-3) 10 µM | Potency (Tov-21-G) 10 µM

C/C1=C/[C@@H](C)C/C=C/[C@H]2[C@@H]3O[C@]3(C)[C@@H](C)[C@H]3[C@H](Cc4c[nH]c5ccccc45)NC(=O)[C@]32C(=O)/C=C\C(=O)[C@@H]1O
active: Potency (NIH3T3) 1.59 µM
inactive: Potency [1] | Potency [6] | Potency [7] | outcome [3] | Potency [5] | Potency [8] | Potency (C33A) | Potency (CAOV3) | Potency (CASKI) | Potency (Es-2) | Potency (Hek293T) | Potency (JEG-3) | Potency (OV90) | Potency (PA-1) | Potency (Tov-21-G) | Potency (Tov112D)

CC(C)OC(=O)c1ccnc2cc(C(OCCN3CCCCC3)c3ccccc3Cl)sc12 (stereo unspecified)
inactive: Potency [1] | Potency [2] | Potency [6] | Potency [7] | outcome [3] | Potency [4] | Potency [5] | outcome (HaCat) | Potency (C33A) | Potency (CASKI) | Potency (Es-2) | Potency (Hek293T) | Potency (JEG-3) | Potency (PA-1) | Potency (Tov-21-G) | Potency (Tov112D)

Cc1sc2c(c1C)C(c1ccc(Cl)cc1)=N[C@@H](CC(=O)Nc1ccc(O)cc1)c1nnc(C)n1-2
inactive: Potency [1] | Potency [2] | Potency [6] | Potency [7] | outcome [3] inactive [at 11.6 µM] | activity change, negative = thiol reactive [4] 36.2% [at 11.5 µM] | activity, negative = inhibition [5] -3.15% [at 11.6 µM] | outcome (HaCat) | activity change, negative = cytotoxicity (C33A) -1.06% [at 11.6 µM] | activity change, negative = cytotoxicity (Hek293T) -11.9% [at 11.6 µM] | activity change, negative = cytotoxicity (JEG-3) -12.8% [at 11.6 µM] | activity change, negative = cytotoxicity (Tov112D) -20.5% [at 11.6 µM]

C=C(CO)[C@@]12O[C@@H]1[C@@]1(C)C(=CC2=O)CC[C@@H](O)[C@@H]1C
active: Potency (NIH3T3) 7.31 µM
inactive: Potency [1] | Potency [2] | Potency [6] | Potency [7] | outcome [3] | Potency [5] | Potency [8] | outcome (HaCat) | Potency (CASKI) | Potency (JEG-3)
